# Results published in PubChem BioAssay (NCATS).
# Inconclusive results are not listed. Active and inactive are the calls of the source. Calls follow the shape of the dose curve; as a rule, active = well fitted inhibition curve with a large enough effect; inconclusive = small, poorly fitted or top-dose-only effect; inactive = flat fitted curve, though single readings scatter.
# Test system: CRL-7250
# Assay: qHTS assay to identify novel small-molecules to repurpose for Merkel cell carcinoma treatment (AID 1296009); also: nearly all actives have a fitted effect of over 60% in size
# Conditions: MCC and control cell lines, CellTiter-Glo viability, 72 h; at 44.8 µM (top of the series) unless noted
# Outline: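 Viability readout: ATP luminescence (CellTiter-Glo) after 72 hr drug exposure at 37 degree celsius. Dose-response format was 8 points for NPC and 11 points for MIPE; data normalized to in-plate controls.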
row,Structure (SMILES),outcome
1,O=c1ccc2ccccc2o1,inactive
2,CCN(CCCCOC(=O)c1ccc(OC)c(OC)c1)C(C)Cc1ccc(OC)cc1 (stereo not drawn),inactive
3,C[C@@H](C1=C(CCN(C)C)Cc2ccccc21)c1ccccn1,inactive
4,Cc1c(N(C)C)c(=O)n(-c2ccccc2)n1C,inactive
5,C1CCN2C[C@@H]3C[C@@H](CN4CCCC[C@@H]34)[C@H]2C1,inactive
6,Cc1c(N)cccc1C(F)(F)F,inactive
7,CN1CCCCC1CCN1c2ccccc2Sc2ccc(S(C)=O)cc21 (stereo not drawn),inactive
8,N/C(=N\N=C\c1ccc(Cl)cc1)N/N=C/c1ccc(Cl)cc1,inactive
9,CCCCOc1cc(C(=O)OCCN(CC)CC)ccc1N,inactive
10,CCC(=O)O[C@]1(C(=O)COC)[C@@H](C)C[C@H]2[C@@H]3CCC4=CC(=O)C=C[C@]4(C)C3(F)[C@@H](O)C[C@@]21C (stereo partly drawn),inactive
11,O=C(c1ccc(F)cc1)C1CCN(CCn2c(=O)[nH]c3ccccc3c2=O)CC1,inactive
12,NC(N)=NCCC[C@H](N)C(=O)O,inactive [at 4.96 µM]
13,c1ccc2c(c1)CCc1ccccc1N2,inactive
14,O=S1(=O)OC(c2ccc(O)cc2)(c2ccc(O)cc2)c2ccccc21,inactive
15,CCCCC(=O)O[C@]1(C(=O)CO)[C@@H](C)C[C@H]2[C@@H]3CCC4=CC(=O)C=C[C@]4(C)[C@@]3(F)[C@@H](O)C[C@@]21C,inactive
16,COc1cc2[nH]c(=O)[nH]c(=O)c2cc1OC,inactive
17,Cc1c(C(=O)NN2CCCCC2)nn(-c2ccc(Cl)cc2Cl)c1-c1ccc(Cl)cc1,inactive
18,C(=C\c1ccccc1)/CN1CCN(C(c2ccccc2)c2ccccc2)CC1,inactive
